From PubChem
CHX counter = affects cycloheximide protein synthesis inhibition readout, counter-screen; cell reporter, cycloheximide protein synthesis inhibition counterscreen; max response, %; 300,000 tested, 12% active; in the data active = max response mostly above about 13%, no sharp cut-off; inactive = mostly below about 14%; note: read at 38.3 µM for the half of the compounds with a filed dose
Pf growth 48h = inhibits P. falciparum growth in the first generation, 48 h; P. falciparum luciferase growth in erythrocytes, 48 h; Potency, µM (titrated, usually from 28.7 µM), most hits filed as inhibitors; 310,000 tested, 5.9% active; AID 504832
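Luciferase-expressing parasites in RBCs, 2% Hct / 0.1% parasitemia final; RPMI 1640 + 0.5% Albumax; 37 C, 5% CO2, one generation; luminescence read-out, lower signal = inhibition.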
Pf growth 96h = inhibits malaria parasite growth, 96 h | AID 504834 | Potency, µM (series often up to 28.7 µM), usual class: inhibitors | 320,000 tested, 6.9% active | P. falciparum luciferase reporter growth, 96 h
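Compounds incubated with erythrocytes infected by luciferase-expressing P. falciparum (2% hematocrit, 0.05% parasitemia final) for 96 hours, 37 C in 5% CO2. Growth inhibition scored as decreased luciferase luminescence.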
Shiga inhibitor = blocks Shiga toxin action in Vero cells; Vero cells, Shiga toxin protein synthesis inhibition reporter; AID 2315; 290,000 tested, 9.2% active; inhibition, % at 38.7 µM; in the data active = inhibition mostly above about 28%, no sharp cut-off; inactive = mostly below about 43%
Of the large screens only hits and unclear results are named; the others gave an inactive call. Sampled rows, rich in hits. Any-hit rate of the full collection: about 21%. Unless noted, calls come from the whole dose curve; as a rule, active = well fitted inhibition curve with a large enough effect; inconclusive = small, poorly fitted or top-dose-only effect, or another doubt; inactive = no such curve, though single readings can be large or run the other way.

CCOC(=O)C1CCN(S(=O)(=O)c2cc(Cl)c(C)cc2OC)CC1	none
CC(=O)C1=C(O)C(=O)N(Cc2ccccc2)C1c1ccc(Br)cc1 (stereo not drawn)	none
Cc1ccc(SCC(=O)OC(C)C(=O)NC2(C#N)CCCCC2)cc1 (stereo not drawn)	none (no result: CHX counter, Shiga inhibitor)
COc1ccc(CNC(=O)CN(C(=O)CCC(=O)Nc2ccccn2)c2cccc(C)c2C)cc1	Pf growth 48h inconclusive
COc1ccc(N(CC(=O)NCc2cccnc2)S(=O)(=O)c2ccc(C)c([N+](=O)[O-])c2)cc1	Pf growth 96h inconclusive
CCOc1ccc(CCNC(=O)c2ccc(OCc3c(C)noc3C)cc2)cc1OCC	Pf growth 48h inconclusive, Pf growth 96h 7.4µM (no result: CHX counter, Shiga inhibitor)
Cc1c2n(c3ccccc13)CCN(C)C2	none (no result: CHX counter, Shiga inhibitor)
CC(C)(C)c1ccc(-c2n[nH]c(=S)n2-c2ccccc2)cc1	Pf growth 96h 2.9µM
CCn1c(C)cc(/C=C2/NC(=O)N(c3ccccc3)C2=O)c1C	CHX counter 43, Pf growth 48h inconclusive, Shiga inhibitor 97
Cc1ccc(OCCCCn2cnc3ccccc32)cc1	CHX counter 40, Shiga inhibitor 88
Cc1ccc(-c2noc(-c3ccccc3C(=O)N3CCCC3)n2)cc1	CHX counter 35, Shiga inhibitor 54
CCOc1ccc(N2Cc3ccccc3C2)cc1	CHX counter 39.3, Pf growth 48h inconclusive, Pf growth 96h 7.38µM
COc1ccc(NC(=O)Cc2c(SC)c3ccccc3n2Cc2ccccc2)cc1	Pf growth 48h 12µM, Pf growth 96h 7.4µM
COC(=O)CSc1ccc(S(=O)(=O)N2CCCCCC2)cc1[N+](=O)[O-]	none
COc1ccc(NC(=O)C2=CC(c3ccco3)=NS(=O)(=O)N2C)cc1	CHX counter 17
Cc1ccccc1C(=O)NNC(=S)NC(=O)c1ccccc1	CHX counter 17, Pf growth 48h inconclusive, Pf growth 96h inconclusive, Shiga inhibitor 28
O=C(O)CSc1nnc(COc2ccc(Br)cc2)n1-c1ccccc1	Pf growth 96h inconclusive (no result: Shiga inhibitor)
O=C1c2ccccc2C(=O)c2c1oc(C(F)(F)F)c2C(=O)c1ccccc1	CHX counter 24, Pf growth 48h inconclusive, Pf growth 96h 0.13µM
O=C(NCc1n[nH]c(=S)n1-c1ccc(Cl)c(Cl)c1)c1ccc(S(=O)(=O)N2CCOCC2)cc1	Pf growth 48h inconclusive
C=CCOC(=O)C(=O)/C=C/c1csc2ccccc12	none
COc1cccc(C(=O)Nc2cccc(OCC(=O)c3ccccc3)c2)c1	CHX counter 20.8, Pf growth 48h inconclusive
Cc1[nH]c2ccc(C(=O)OC(C)C(=O)NC3CCCCC3C)cc2c1C (stereo not drawn)	Pf growth 48h 4.65µM, Pf growth 96h inconclusive (no result: CHX counter, Shiga inhibitor)
CCCN(CCC)CCCNC(=O)C(NS(=O)(=O)c1ccc2c(c1)CCC(=O)N2)c1ccccc1 (stereo not drawn)	Pf growth 48h inconclusive, Pf growth 96h inconclusive
C=C(C)C1Cc2cc3ccc(=O)oc3cc2O1 (stereo not drawn)	CHX counter 16, Pf growth 96h inconclusive
O=C(CCOc1ccccc1)Nc1nnc(-c2ccc3c(c2)OCCO3)o1	CHX counter 21
Cc1ccc2c(Cl)c(C(=O)Nc3ccc4c(c3)OCO4)sc2c1	CHX counter 19, Shiga inhibitor 91
COC(c1ccccc1)c1nnc(CCC(=O)N(C)CCOc2ccccc2)o1 (stereo not drawn)	CHX counter 28, Shiga inhibitor 59
O=[N+]([O-])c1ccc2nc(-c3ccc(Cl)cc3)n(OCc3ccccc3)c2c1	CHX counter 35, Shiga inhibitor 96
Cc1ccc(C(=O)Nc2cccnc2)cc1S(=O)(=O)N1CCOCC1	none (no result: Pf growth 96h)
Cc1cccc(NC(=O)c2ccc(S(=O)(=O)N3CCOCC3)cc2)c1C	Pf growth 96h inconclusive
CCOc1cc(/C=C2\CCC/C(=C\c3cc(Cl)c(O)c(OCC)c3)C2=O)cc(Cl)c1O	CHX counter 23, Pf growth 48h inconclusive, Pf growth 96h 3.3µM
CCN(CC)CCCNc1nc(N)c([N+](=O)[O-])c(N2CCCCCC2)n1	Pf growth 96h 2.9µM
CCC(O)C1CCN(Cc2cn(Cc3ccccc3)nc2-c2cc3ccccc3o2)CC1 (stereo not drawn)	Pf growth 48h 5.2µM
C[C@H](NC(=O)CCCOc1ccc(Cl)cc1Cl)c1nnc2ccccn12	none
COc1cc2[nH]c3c(OC)ncnc3c2cc1OC	none
CCOC(=O)CN(C)Cc1cn[nH]c1-c1ccc2cc(OC)ccc2c1	Pf growth 96h inconclusive
CC1CCCN(c2nc(N(C)c3ccccc3)nc(N)c2[N+](=O)[O-])C1 (stereo not drawn)	CHX counter 20
CCSc1ccc([C@@H]2[C@@H]3C(=O)N(CC)C(=O)[C@@H]3[C@]3(C(=O)OC)CCCN23)cc1	Pf growth 48h 10.4µM, Pf growth 96h inconclusive (no result: CHX counter, Shiga inhibitor)
NC(=O)C1CCN(CCS(=O)(=O)c2ccc(Cl)cc2)CC1	none
CCc1ccc(NC(=O)CSc2nnnn2-c2cccnc2)cc1	Pf growth 96h inconclusive
COc1ccc(/C=C(/NC(=O)c2ccccc2Cl)C(=O)O)cc1	none
CNC(=O)C(C#N)(Cc1cc(C(C)=O)ccc1OC)Cc1cc(C(C)=O)ccc1OC	none
O=C(CC1Sc2ccccc2NC1=O)Nc1cccnc1 (stereo not drawn)	none
COc1ccc(OCc2cc(C(=O)N3CCN(CC(=O)N(C)C)CC3)no2)c(Cl)c1	CHX counter 22.9, Pf growth 96h inconclusive
Cc1ccc[n+](CC(=O)Nc2ccc(N(C)C)cc2)c1	Pf growth 96h 5.2µM
